Wnt act: activates Wnt/beta-catenin signaling in a reporter cell assay; activator, plate reader; activation, % at 9.35 µM; actives 1.2% (n = 300,000); AID 743398; in the data active = activation above about 30%, passing the limit was not always enough; inconclusive = no clear call, values can overlap the other calls;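 note: 0% = neutral control wells and 100% = positive control wells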
esBAF inh: blocks esBAF chromatin remodeling in mouse ES cells | reporter increase, % at 12.5 µM | Bmi1-luciferase knock-in reporter, 24 h; 100% = twice the neutral-well signal | actives 2% (n = 350,000); in the data active = activation above about 40%; inconclusive = no clear call, values can overlap the other calls;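 note: 0% = median of the plate's neutral control wells and 100% = double that signal; a rise in the Bmi1 reporter signal indicates esBAF inhibition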
AF4-AF9 inh: blocks AF4 peptide binding to human AF9; AlphaScreen, biotin-AF4 peptide binding to FLAG-AF9; inhibition, % at 10 µM; actives 0.47% (n = 350,000);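 active = every replicate reaching a set inhibition limit, whatever the replicate mean, cut at about 25% in these data; inconclusive = mean inhibition reaches that limit but some replicates miss it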;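 note: 0% = plate neutral control median and 100% = total signal loss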
Target sequence (P42568 whole entry, looked up): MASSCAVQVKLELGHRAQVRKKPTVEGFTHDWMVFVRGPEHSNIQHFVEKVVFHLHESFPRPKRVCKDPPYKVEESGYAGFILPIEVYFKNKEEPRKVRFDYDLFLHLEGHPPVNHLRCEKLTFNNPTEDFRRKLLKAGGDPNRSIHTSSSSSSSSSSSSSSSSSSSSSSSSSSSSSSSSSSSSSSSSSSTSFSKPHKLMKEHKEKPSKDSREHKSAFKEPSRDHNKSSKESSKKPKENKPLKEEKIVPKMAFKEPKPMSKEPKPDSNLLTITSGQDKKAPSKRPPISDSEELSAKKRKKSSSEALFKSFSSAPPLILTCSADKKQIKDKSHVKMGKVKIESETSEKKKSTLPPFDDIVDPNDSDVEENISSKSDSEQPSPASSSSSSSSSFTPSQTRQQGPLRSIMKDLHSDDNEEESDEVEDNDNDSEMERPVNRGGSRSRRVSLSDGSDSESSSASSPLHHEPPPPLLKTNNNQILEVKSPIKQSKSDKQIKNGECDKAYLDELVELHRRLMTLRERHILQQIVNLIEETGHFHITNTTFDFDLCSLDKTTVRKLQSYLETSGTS
MITF TRPM1 HTS: activators of MITF-driven TRPM1 promoter activity in SK-MEL-5 cells | SK-MEL-5 TRPM1-promoter luciferase, 24 h; % of positive control, neutral wells = 0 | activation, % at 12.5 µM | actives 0.75% (n = 300,000);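 active = mean activation of at least 80% with every replicate also reaching 80%; inconclusive = mean reaches 80% but some replicate falls short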;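 note: 0% = neutral control wells and 100% = parthenolide positive control wells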
FGF22 binding: binders of recombinant human FGF22 by thermal shift; SYPRO orange fluorescence; percent of sucrose octasulfate shift, DMSO zero; activity (Tm shift, normalised), % at 9.99 µM; actives 1.5% (n = 340,000);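 active = mean Tm shift, scaled 0 neutral to 100 positive control, at about 1.3% or above, every replicate too, limit read from the data; inconclusive = no clear call, values can overlap the other calls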
SMARCA2 act: activators of SMARCA2 function | MG213 cells, MMTV-luciferase reporter, dexamethasone, overnight | activation, % at 9.1 µM | actives 1% (n = 370,000) | AID 652017; in the data active = activation above about 7.8%;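 note: 0% = vehicle wells and 100% = reference activator wells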
* marks the source's active call; other numbers are inactive results; ? = inconclusive; . = no result shown. Hits are enriched below; roughly 4.3% of the tested compounds scored in any of these assays.

SMILES | Wnt act | esBAF inh | AF4-AF9 inh | MITF TRPM1 HTS | FGF22 binding | SMARCA2 act
c1cncc(C2Nc3ccccc3-c3nc4ccccc4n32)c1 (stereo not drawn) | 7 | 59* | -19 | 14 | 0 | 1
C[C@H]1CN([C@@H](C)CO)C(=O)c2cc(/C=C/c3ccccc3)cnc2O[C@H]1CN(C)C(=O)CN1CCOCC1 | . | 3 | . | . | . | .
COC(=O)C1=C(C)N(C)C(=NCC2CC2)NC1CCc1ccccc1 (stereo not drawn) | -1 | . | . | . | 0 | -1
Clc1ncccc1-c1nnn(-c2ccccc2)n1 | 34* | 4 | -7 | 99* | 0 | 7
CC(C)(C)n1cnc2cc(NCc3ccc(Br)cc3)ccc21 | ? | 51 | ? | 75 | 0 | 3
Cc1ccnc(NC(=O)c2ccc(S(=O)(=O)N3CCCCCC3)cc2)c1 | 34* | . | 2 | 84* | 0 | 7
CCOc1ccc(Nc2c3ccccc3nc3ccccc23)cc1 | 2 | -15 | 37* | -14 | 0 | 2
CCOC(=O)c1c(N2C(=O)Nc3ccccc3N2O)n[nH]c1-c1cccc(OC)c1 | -3 | -9 | -2 | -12 | 43* | -1
CCOc1cccc(-c2cc(C(=O)N3N=C(C)CC3(O)C(F)F)c3ccccc3n2)c1 (stereo not drawn) | 2 | . | -9 | -9 | 43* | -3
O=C(C[C@@H]1C[C@@H]2c3cc(NC(=O)c4ccc5c(c4)OCO5)ccc3O[C@@H]2[C@H](CO)O1)NC1CCCCC1 | . | -6 | -1 | . | 0 | .
Cn1cccc1Cc1nnc(SCC(=O)N2CCCC2)n1CCc1ccccc1 | -3 | -2 | 2 | -2 | 43* | -1
c1ccc(-c2noc(-c3cccc4ccccc34)n2)cc1 | . | 76* | . | 38 | . | 6
CCOc1ccc(NC(=O)c2cc(Cl)nc3ccccc23)cc1 | -4 | . | -15 | . | 0 | -2
CS(=O)(=O)N1N=C(c2ccccc2)CC1c1ccc2c(c1)OCO2 (stereo not drawn) | 16 | . | . | 38 | . | 3
Cn1c(=O)c2cc(NC(=S)NCc3ccccc3F)ccc2n1Cc1cccc(C(F)(F)F)c1 | -5 | 4 | -1 | . | 3.9* | -3
O=[N+]([O-])c1ccc(O)c(/C=N/Nc2ccccc2Cl)c1 | ? | 47* | 1 | 35 | 0 | 1
COc1cc(NC(=O)c2cc(C)on2)cc(C(=O)Nc2cccc(C(F)(F)F)c2)c1 | -1 | 0 | -1 | -20 | 1 | -3
CC(=O)Nc1ccc2oc(-c3ccccc3)nc2c1 | 64* | . | -2 | 79 | 0 | 3
Cn1c(=O)c2cc(NC(=S)NCc3ccccc3F)ccc2n1Cc1ccccc1 | 1 | -5 | -2 | . | 0 | 0
Nc1ccc(C(=O)O)c(O)c1 | -2 | -4 | 9 | -2 | 0 | -6
COc1ccc(CC(=O)OCC(=O)Nc2ccc3c(c2)OCO3)cc1 | 0 | . | 0 | -1 | 43* | 2
COCc1cn(CC[C@H]2CC[C@H](NC(=O)c3ccc(F)cc3)[C@@H](CO)O2)nn1 | . | -4 | -2 | . | 0 | .
CCOC(=O)C1=C(C)c2ccccc2OC1(CC)C(=O)OCC (stereo not drawn) | -2 | -5 | -1 | -13 | 0 | -1
CC(C)NC(=O)Nc1cccc2c1O[C@@H](CN(C)Cc1ccc(Cl)c(Cl)c1)[C@@H](C)CN([C@@H](C)CO)C2=O | . | 1 | 0 | . | 0 | .
O=C(Nc1ccccc1)OCCN1CCN(Cc2ccccc2)CCC1=O | -3 | -15 | 3 | 11 | 0 | 1
CCOc1ccc(NC(=O)c2ccccc2O)cc1 | . | 26 | . | 82* | . | 5
C[C@@H]1CN([C@@H](C)CO)S(=O)(=O)c2ccc(C#Cc3ccncc3)cc2O[C@@H]1CN(C)C(=O)C1CCOCC1 | . | 4 | -2 | . | 0 | .
N#C[C@H]1[C@H](c2ccc(C#Cc3ccccc3F)cc2)[C@@H](CO)N1C(=O)C1CCOCC1 | . | -22 | -1 | . | 0 | .
N/C(=N\OC(=O)c1ccco1)c1cccc(Br)c1 | 50* | 8 | . | 56 | . | 4
CN1/C(=C/C=C/c2n(C)c3cc([N+](=O)[O-])c([N+](=O)[O-])cc3[n+]2C)C(C)(C)c2ccccc21 | -2 | -58 | 55* | . | 1 | -2

Compound activity from PubChem BioAssay.
